# From PubChem BioAssay
# Most compounds without a hit are left out; they make up all but 2.4% or so of the library.
# PP1 inh – blocks human PP1-alpha phosphatase, a PP5 counter-screen; purified PP1alpha, OMFP fluorescence; inhibition, % at 6.7 µM; 320,000 tested, 0.9% active; P62136;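 active = inhibition above the mean inhibition of all tested compounds plus 3 SD, computed separately for each screening campaign, cut at about 15% in these data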
# Rpn11 block – Rpn11 (human) deubiquitinase inhibition; AID 588493; inhibition, % at 20 µM; 360,000 tested, 0.59% active; human 26S proteasome, Ub4-pepOG fluorescence polarization; 20S core pre-blocked with epoxomicin;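 active = inhibition at 20 µM, scaled to each plate's controls, above about 33%, limit read from the data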
# PP5 primary – blocks human protein phosphatase 5 activity. P53041. purified PP5c, OMFP substrate fluorescence. inhibition, % at 6.7 µM. 320,000 tested, 0.18% active;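 active = inhibition above the campaign's mean inhibition across all tested compounds plus 3 SD, cut at about 9.5% in these data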;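 note: 0% = DMSO only and 100% = 100 µM cantharidin control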
# PREPL inhibitor – inhibitors of human prolyl oligopeptidase-like enzyme PREPL; Q4J6C6; recombinant PREPL, fluorescence polarization activity-based probe; inhibition, % at 5.96 µM; 320,000 tested, 0.68% active; in the data active = inhibition above about 43%;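 note: 0% = enzyme with DMSO and 100% = wells lacking enzyme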
# Target sequence (Q4J6C6 whole entry, looked up): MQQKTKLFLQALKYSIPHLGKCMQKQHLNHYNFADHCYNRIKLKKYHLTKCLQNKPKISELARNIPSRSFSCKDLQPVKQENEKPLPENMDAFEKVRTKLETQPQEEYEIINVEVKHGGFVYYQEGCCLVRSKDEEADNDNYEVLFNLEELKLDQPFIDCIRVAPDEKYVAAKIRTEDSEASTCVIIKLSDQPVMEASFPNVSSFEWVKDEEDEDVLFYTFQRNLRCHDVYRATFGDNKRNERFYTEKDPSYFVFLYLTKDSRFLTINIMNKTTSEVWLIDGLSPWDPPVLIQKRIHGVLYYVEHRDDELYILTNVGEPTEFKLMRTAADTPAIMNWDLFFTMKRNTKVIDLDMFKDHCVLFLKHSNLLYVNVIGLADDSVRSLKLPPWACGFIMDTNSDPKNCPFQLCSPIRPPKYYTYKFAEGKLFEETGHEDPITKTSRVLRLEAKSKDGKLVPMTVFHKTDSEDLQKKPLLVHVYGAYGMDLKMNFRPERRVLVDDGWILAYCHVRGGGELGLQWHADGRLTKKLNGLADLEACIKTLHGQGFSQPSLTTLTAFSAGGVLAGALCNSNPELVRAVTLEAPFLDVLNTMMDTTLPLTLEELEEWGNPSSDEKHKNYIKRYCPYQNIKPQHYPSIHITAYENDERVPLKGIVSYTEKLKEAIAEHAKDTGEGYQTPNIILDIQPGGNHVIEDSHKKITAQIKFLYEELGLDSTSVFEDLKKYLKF
# NadD block – inhibitors of Staphylococcus aureus NadD; purified NadD enzyme, colorimetric absorbance read-out; inhibition, % at 20 µM; 360,000 tested, 0.78% active; AID 602399; in the data active = inhibition above about 26%
# PP1 inh confirm – human PP1 phosphatase inhibition, confirmation; inhibition, % at 6.7 µM; 1,900 tested, 52% active; purified PP1alpha, OMFP substrate fluorescence; shares compounds with PP1 inh;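 active = mean PP1 inhibition above a set limit taken from the earlier primary screen, cut at about 15% in these data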
# PP5 inh counter – counter-screen for PP1 inhibitors: human PP5 phosphatase inhibition; inhibition, % at 6.7 µM; purified PP5c, OMFP fluorescence; AID 2360; 1,900 tested, 4% active; shares compounds with PP1 inh;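 active = mean PP5 inhibition over triplicate wells above about 9.5% taken from the earlier PP1 screen, limit read from the data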
# The depositor's hits bear a star; . = no result shown.
SMILES,PP1 inh,Rpn11 block,PP5 primary,PREPL inhibitor,NadD block,PP1 inh confirm,PP5 inh counter
CCN1CCN(CC(=O)N2N=C(c3cccs3)CC2c2ccc(OC)cc2)C(=O)C1=O (centres undefined),-4,-4,1,16,-3,.,.
Cc1cnc(C(=O)OCC(=O)Nc2ccc(Br)c(C)c2)cn1,-1,6,-2,7,-5,.,.
Cc1ccccc1Nc1nnc(SCC(=O)NC(=O)NCc2ccco2)s1,26*,-21,1,-2,25,7,-3
Cc1cc(-c2ccc3c(c2)COc2c4ccccc4nn2-3)on1,25*,-1,0,-17,-4,26*,-5
Cc1ccc(S(=O)(=O)c2nnn3c2nc(NC2CCN(Cc4ccccc4)CC2)c2ccccc23)cc1C,21*,15,4,-36,38*,9,4
COCCCn1c(SCC(=O)N2CCCC2=O)nc2ccccc2c1=O,.,4,.,.,-2,.,.
COc1cc([N+](=O)[O-])cc(/C=N/NC(=O)C(C)Nc2cccc(C)c2)c1O (centres undefined),22*,2,6,19,-1,9,-6
CC(C)CNC(=O)C1CCN(c2ccc(S(=O)(=O)N3CCOCC3)cc2Cl)CC1,28*,4,0,1,-3,-2,0
COc1ccc(C[C@H]2CN3C(=NC[C@@H]3Cc3ccc(O)cc3)N2C[C@H](C)NC(=O)c2ccc(C)c(Br)c2)cc1,18*,-8,3,20,13,10,-4
CCCCc1ccc(Nc2nc(CCC)cc(=O)[nH]2)cc1,18*,-4,8,16,-1,7,4
Cc1nn(CC(=O)Nc2ccc(C(=O)N3CCCCC3)cc2)c(=O)c2ccccc12,23*,-5,5,0,0,-2,0
Cc1ccc(Cn2c(C3CCCN3c3nc(C)cs3)nc3cc(C(F)(F)F)ccc32)cc1 (centres undefined),1,3,3,-6,3,.,.
CCOC(=O)c1cnc2c(C)c(-c3ccccc3)[nH]n2c1=O,49*,0,0,4,1,34*,-2
CCN(CC)S(=O)(=O)c1ccc(C(=O)Nc2nnc(COC)o2)cc1,5,2,3,2,2,.,.
O=[N+]([O-])c1cc(-c2ccccc2)cc([N+](=O)[O-])c1O,.,0,.,.,0,.,.
CCCCOc1ccc(C2C(C(=O)c3ccc(C)o3)=C(O)C(=O)N2Cc2ccco2)cc1 (centres undefined),33*,1,2,5,22,30*,-3
C#CCOCCOCCOCCNc1nc(N2CCN(C(=O)CCCCCCCCCCNC(=O)[C@@H](CCSC)n3cc(CCO)nn3)CC2)nc(N2CCN(C(=O)CCCCCCCCCCNC(=O)[C@H]([C@@H](C)CC)n3cc(CCCCCN)nn3)CC2)n1,60*,.,4,40,.,53*,3
CC(C)CN(C(=O)c1cc(Cl)nc2ccccc12)C1CCS(=O)(=O)C1 (centres undefined),.,-4,.,.,-5,.,.
Cc1noc(C)c1-c1ccc(C(=O)NCc2cccnc2)c2occc12,.,-8,.,.,1,.,.
C#CCOCCOCCOCCNc1nc(N2CCN(C(=O)[C@H](CC(N)=O)n3cc(C(N)[C@H](C)CC)nn3)CC2)nc(N2CCN(C(=O)[C@H](CC(N)=O)n3cc(C(N)[C@@H](C)CC)nn3)CC2)n1 (some centres undefined),.,-7,.,11,-2,.,.
COc1ccc(NC(=O)c2c(C)cc(=O)oc2C)c(OC)c1,36*,1,-1,0,-1,-7,-5
O=C(Nc1ccccc1C(=O)Nc1ccccc1C(=O)O)c1ccccc1,6,2,2,8,-5,.,.
O=C(O)c1cc(-c2cccs2)nn1-c1ccccc1,28*,5,-1,2,-3,24*,-5
O=C(COC(=O)/C=C/c1ccccc1F)Nc1nnc(-c2ccccc2)o1,21*,2,-3,4,5,22*,-1
O=C(CN1CCN(c2ccccc2)CC1)Nc1ccc(-n2cnnn2)cc1,-6,3,5,0,-8,.,.
CCCCONc1ncnc2nonc12,-1,-4,-1,-6,-1,.,.
CCOC(=O)c1cnc(-n2nc(C)cc2C)nc1NC1CCCC1,22*,-2,2,5,7,27*,1
COc1cc(NC(=O)CN2C(=O)C(=O)N(CC(C)C)C2=O)cc(OC)c1,.,1,.,.,-4,.,.
